# HCMV antiviral – human cytomegalovirus inhibition. HFF cells, HCMV-luciferase reporter, 72 h; hits give low values. activity change, negative = inhibition, % at 57.5 µM. actives 4.5% (n = 410,000). AID 1259415; in the data active = activity change below about -60%; inconclusive = no clear call, values can overlap the other calls; inactive = above about -39%
#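 Two-dose cell screen: HFF monolayers treated with compounds and infected with luciferase-expressing HCMV at 1 PFU/cell, 72 h at 37C, then lysed for luciferase measurement.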
# HCV inh – HCV inhibition; Potency, µM (titrated, usually from 41.8 µM), without a hit: at the highest dose activity change, negative = inhibition, actives largely listed as inhibitors; actives 3.4% (n = 340,000); Huh7.5.1 HCVcc-Cre infection, luciferase reporter, 44 h; active = well fitted inhibition curve with a large enough effect; inconclusive = small, poorly fitted or top-dose-only effect, or another doubt; inactive = no such curve, though single readings can be large or run the other way; note: potency is the fitted concentration of half-maximal effect
#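 1,000 cells/well; 4 h culture; + compound; + HCVcc-Cre (~0.5 moi); 44 h; luciferase substrate, RT 15 min; read 15 sec.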
# VACV mCherry inh – inhibitors of vaccinia virus infection (mCherry reporter signal). actives 0.63% (n = 310,000). AID 720579. Vaccinia virus mCherry reporter infection, fluorescence. Potency, µM (series often up to 36.5 µM), for the others: top-dose activity change, negative = inhibition, hits mostly inhibitors; calls by dose curve; tested in A549 cells; note: potency is the fitted concentration of half-maximal effect; nearly all actives have a fitted effect of over 35% in size
# FMDV antiviral – antivirals against foot and mouth disease virus; FMDV antiviral cell-based qHTS; Potency, µM (series often up to 57.9 µM), for the others: at the top dose activity change, negative = inhibition, usual class: inhibitors; actives 1.2% (n = 410,000); calls by dose curve; tested in HEK293T cells; note: read-out not given here; potency is the fitted concentration of half-maximal effect; nearly all actives have a fitted effect of over 45% in size
# VACV Venus inh – vaccinia inhibition (Venus reporter); Vaccinia virus Venus reporter expression, fluorescence; AID 720580; Potency, µM (series often up to 36.5 µM), without a hit: at the highest dose activity change, negative = inhibition, actives largely listed as inhibitors; actives 0.46% (n = 330,000); calls by dose curve; tested in A549 cells; note: potency is the fitted concentration of half-maximal effect; nearly all actives have a fitted effect of over 30% in size
# The depositor's hits bear a star; i = inactive; ? = inconclusive; / = not tested or not shown; + = active, no number; ! = a repeat was not active; [ ] = another dose, or the depositor's remark. Compounds with a hit are over-represented: about 7.3% of the library has one in this group of screens. % is set by controls: 0 for no effect and ±100 for the full control effect.
SMILES,HCMV antiviral,HCV inh,VACV mCherry inh,FMDV antiviral,VACV Venus inh
COc1cc(/C=C/c2nc(C#N)c(N3CCN(C)CC3)o2)cc(OC)c1OC,69,/,?,-1%,-22%
COc1ccc(-n2c(O)c(/C=N/NS(=O)(=O)c3ccc(C)cc3)c3ccccc3c2=O)cc1OC,?,17%,5%,-8%,i
COc1ccc(NC(=O)c2cc(-c3cc(OC)c(OC)c(OC)c3)nc3ccccc23)cc1OC,27,?,-3%,-17%,10%
COc1cc(C2CC(=O)c3c([nH]c(C(=O)OCCOC(C)C)c3C)C2)cc(OC)c1OC (configuration not stated),-63*,?,-28%,11µM*,-25%
OCCOCCN1CCN(C(c2ccccc2)c2ccc(Cl)cc2)CC1 (configuration not stated),-60*,1.4µM*!,-16%,-1%,-12%
CCc1ccccc1NC(=O)CN(C)C(=O)Cn1cnc2ccc(Cl)cc2c1=O,0,6%,-9%,-26%,-25%
CC(C)(C)NC(=O)C12CCC(C)(c3nc4ccccc4nc31)C2(C)C (configuration not stated),-94*,-15%,/,-28%,/
COc1cccc(OCC(=O)NC2CC(=O)N(c3cccc(OC)c3)C2)c1 (configuration not stated),57,/,-7%[7.34 µM],-11%,-7%[7.34 µM]
CCC1(C2CCN(C(=O)c3csc(C(C)=O)c3)CC2)NC(=O)N(CCc2scnc2C)C1=O (configuration not stated),/,/,-4%,6%,3%
CCOC(=O)c1ccc(NS(=O)(=O)c2ccc(Br)s2)cc1,9,/,2%,3%,-1%
COc1ccc2cc3c(N)nn(C(=O)c4ccc(F)cc4)c3nc2c1,-87*,-18%,/,-24%,/
CNC(=O)C1Cc2c(-c3ccccc3Oc3ccccc3)ccnc2O1 (configuration not stated),-3,/,14%,-14%,-11%
COc1ccc(O)c(/C=N/NC(=O)c2cccc(N3CCCC3=O)c2)c1,54,?,2.5µM*,23%,-16%
NCCCC(C(=O)O)N(C(=O)OCc1ccccc1)C(=O)OCc1ccccc1 (configuration not stated),-8,/,/,/,/
CCOC(=O)CSc1nc2ccccc2n2c(C)nnc12,13,?,0%,-11%,-11%
CC(=O)Nc1cccc(NC(=O)c2c(-c3ccccc3)c(-c3ccccc3)nn(C)c2=O)c1,4,/,6%,7%,-4%
Cc1coc2c1C(=O)C(=O)c1c-2ccc2c1CCCC2(C)C,?,?,10µM*!,-20%,11µM*!
CCCCCCCCCCCCCCCC(=O)NC(C)C,/,/,/,-12%,/
COc1ccc(C)cc1NC(=O)C1CCN(S(=O)(=O)c2ccc3[nH]c(=O)oc3c2)CC1,0,/,2%,-11%,-7%
CC1CCC(NC(=O)c2ccc(CSc3nc4ccncc4n3Cc3ccc(F)cc3)cc2)CC1 (configuration not stated),-93*,/,?,?,?
O=c1[nH]cnc2nc[nH]c12,/,/,-8%,18%,10%
CCCCn1ccnc1C(=O)c1cccc(S(=O)(=O)N2CC(C)CC(C)C2)c1 (configuration not stated),-21,-25%,/,9%,/
CCOCCCNC(=O)CCc1ccc(-n2cnc3cccnc32)cc1,-67*,6%,-12%,4%,-9%
CC(C)(C)c1ccc(C(=O)NNc2ncnc3c2cnn3-c2ccccc2)cc1,-73*,/,-7%,17%,-1%
Cc1ccc(N(CC(O)Cn2c3ccccc3c3ccccc32)S(=O)(=O)c2ccc(F)cc2)cc1 (configuration not stated),-92*,/,-1%[7.34 µM],?,-3%[7.34 µM]
SMILES,HCMV antiviral,HCV inh,VACV mCherry inh,FMDV antiviral,VACV Venus inh
CCC[n+]1c2ccccc2cc2ccccc21,-70*,?,?,?,-6%
CC(C)CCNc1nc(N)c([N+](=O)[O-])c(N2CCCCCC2)n1,-94*,?,/,?,/
CCCCn1c(=O)[nH]c(=O)c2c1nc(-c1ccccc1F)n2Cc1ccccc1OC,1,10µM*,-8%,?,-23%
CCc1cccc(C)c1NC(=O)c1cc(S(=O)(=O)N(Cc2ccc(C(=O)OC)cc2)Cc2ccc(OC)c(OC)c2)ccc1F,-27,/,-18%,-16%,-5%
Cn1c(=O)c(=O)n(C)c2cc(N3CCCCC3)c(NS(=O)(=O)c3ccc([N+](=O)[O-])cc3)cc21,+,2%,-19%[7.34 µM],5%,-15%[7.34 µM]
COc1cc(C=C(c2nc3ccccc3s2)c2nc3ccccc3s2)cc(OC)c1O,-15,10µM*,32%,-12%,116%
Cc1ccc(C)n1-c1nnc(N2CCCC(C(=O)NCc3ccc(F)cc3)C2)s1 (configuration not stated),-17,/,-18%,0%,-13%
Cn1c(Cl)cnc1C1CC(=O)c2cc(Cl)ccc2O1 (configuration not stated),-96*,?,-2%,20µM*,-14%
Cc1cc(=O)n(CC(=O)N2CCN(c3ccc(F)cc3)CC2)c2c1c(C)nn2C,-30,/,-2%,28µM*,-23%
O=C(NCc1ccco1)c1cccc2ccccc12,-21,2%,/,-17%,-4%
O=C(/C=C/c1cccnc1)c1cccc(O)c1,25,?,-9%,-29%,-8%
O=c1[nH]c(CSc2nc3ccccc3[nH]2)nc2c1cnn2-c1ccccc1,-86*,?,?,22µM*,-29%
O=C(C1CCC1)N1CCc2cc(S(=O)(=O)Nc3ccc4c(c3)OCO4)ccc21,-72*,?,?,-15%,?
COc1cc(C(=O)Nc2ccc3c(c2)OCCO3)ccc1OC(C)C,108,13µM*,/,-3%,-21%
COc1cc(/C=C2\CC/C(=C\c3ccc(OCCO)c(OC)c3)C2=O)ccc1OCCO,?,?,i,35µM*,4%
COc1cc(OC)c(OC)cc1CN(C)CC1CCCN(CCc2ccccc2F)C1 (configuration not stated),-2,14µM*,/,0%,/
Cc1ccc(C)c(NC(=O)CSc2cn(CC(=O)N3CCCC3)c3ccccc23)c1,45,/,i,-14%,-11%
COc1ccc(/C=N/Nc2nnc(C)n2N)cc1OC(C)=O,17,16%,22µM*,6%,?
Fc1ccc(CNc2ncnc3cc(Cl)ccc23)cc1,?,10µM*,/,?,/
CC(=O)Nc1cccc(Nc2cc3c(cn2)cc(-c2cnn(C)c2)n3Cc2ccccc2)c1,-32,/,/,/,/
Cc1ccc(-n2nc3ccc(NC(=S)NC(=O)/C=C/c4ccco4)cc3n2)cc1,-68*,2%,-10%,9%,-8%
O=C(c1cc(-n2cnnc2)ccc1Cl)N1CCN(c2nc(-c3ccccc3)cs2)CC1,-13,10µM*,/,?,?
O=C(CCl)Nc1cccc2ncccc12,-99*,13µM*,3.5µM*,-14%,?
CCc1ccc(C(=O)Nc2ccc(OC)c(S(=O)(=O)N3CCOCC3)c2)cc1,-89*,8.9µM*,-25%,?,-20%
O=C(Nc1cccc(F)c1)N1CC[C@@]2(CCCNC2)C1,/,/,/,-10%,/
O=C(OCCNc1nc(-c2ccccc2)nc2ccccc12)c1ccncc1,?,16µM*,/,-29%,/

# Assay outcomes from PubChem BioAssay.
